Test results from PubChem BioAssay (NCATS).
Where “and” joins values, the source holds several entries; their conditions need not be identical. Identical values can stand only once. Results filed as inconclusive are left out. A call without a number means that no potency is given here. Where a structure was tested more than once in an assay, its records may differ in their call. Calls of active or inactive are those of the source. Calls follow the shape of the dose curve; as a rule, active = well fitted curve in the direction sought with a large enough effect; inconclusive = small, poorly fitted or top-dose-only effect, or another doubt; inactive = no such curve, though single readings can be large; an effect the other way counts as inactive or inconclusive.

Assays:
[1] = biological target: Glutathione peroxidase 1 (Homo sapiens) (UniProt P07203); assay: Primary qHTS Assay for Inhibitors of Recombinant Selenoprotein Glutathione Peroxidase 1 (GPX1) (AID 1845191); conditions: recombinant GPX1, GR-coupled NADPH fluorescence, 15 min; series mostly up to 48.8 µM; also: nearly all actives have a fitted effect of over 65% in size; also: potency is read from the fitted curve at half-maximal effect
Sequence of Glutathione peroxidase 1 (Homo sapiens) (P07203 whole entry, looked up): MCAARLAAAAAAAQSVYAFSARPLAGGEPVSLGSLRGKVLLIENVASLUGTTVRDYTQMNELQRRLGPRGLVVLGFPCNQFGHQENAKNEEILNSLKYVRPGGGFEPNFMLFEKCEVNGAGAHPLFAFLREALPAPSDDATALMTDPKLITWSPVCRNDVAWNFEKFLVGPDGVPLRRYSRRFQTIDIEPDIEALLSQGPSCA
In short: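 GR-coupled readout: NADPH consumption tracked by fluorescence, ex 340/em 450 nm, at t=0 and after 15 min at RT. Final mix 10 nM GPX1, 1 mM GSH, 0.5 mM CHP, 0.5 mM NADPH, 100 nM GR, 0.01% BSA, following 30 min enzyme–compound preincubation.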

[2] = biological target: Phospholipid hydroperoxide glutathione peroxidase GPX4 (Homo sapiens) (UniProt P36969); assay: Primary qHTS Assay for Inhibitors of Recombinant Selenoprotein Glutathione Peroxidase 4 (GPX4) (AID 1845192); conditions: recombinant GPX4, GR-coupled NADPH fluorescence, 15 min; series mostly up to 50 µM; also: nearly all actives have a fitted effect of over 65% in size
Sequence of Phospholipid hydroperoxide glutathione peroxidase GPX4 (Homo sapiens) (P36969 whole entry, looked up): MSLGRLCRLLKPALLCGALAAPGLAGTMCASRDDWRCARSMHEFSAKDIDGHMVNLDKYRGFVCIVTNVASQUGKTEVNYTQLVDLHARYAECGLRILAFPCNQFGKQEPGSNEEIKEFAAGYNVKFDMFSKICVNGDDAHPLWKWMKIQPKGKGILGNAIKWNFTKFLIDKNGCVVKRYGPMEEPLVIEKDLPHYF
In short: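 Steps: GPX4 plus compound, 30 min RT; add GR/GSH/NADPH master mix; start with cumene hydroperoxide; read 340/450 nm fluorescence at 0 and 15 min. Finals were 200 nM GPX4, 1 mM GSH, 0.5 mM CHP, 0.5 mM NADPH, 100 nM GR.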

[3] = Quantitative High-Throughput drug screen in 47 multiple myeloma cell lines against the NCATS MIPE library collection: Delta47_JCRB cell viability assay (AID 1918925; also: nearly all actives have a fitted effect of over 45% in size; also: potency is read from the fitted curve at half-maximal effect); conditions: Delta47 myeloma viability, CellTiter-Glo ATP, 48 h; series mostly up to 45.8 µM
In short: (§1)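 CellTiter-Glo luminescence (ATP) after 48 h compound exposure, 37C/5% CO2; 500 cells/well; MIPE 4.0 approved/investigational drugs pinned in; DMSO = 100%, media only = 0% viability.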

[4] = Quantitative High-Throughput drug screen in 47 multiple myeloma cell lines against the NCATS MIPE library collection: EJM_DSMZ cell viability assay (AID 1918926; also: nearly all actives have a fitted effect of over 30% in size); conditions: EJM myeloma cell viability, CellTiter-Glo ATP, 48 h; series mostly up to 45.8 µM
In short: as §1

[5] = Quantitative High-Throughput drug screen in 47 multiple myeloma cell lines against the NCATS MIPE library collection: AMO1_DSMZ cell viability assay (AID 1918927; also: nearly all actives have a fitted effect of over 30% in size; also: potency is read from the fitted curve at half-maximal effect); conditions: AMO1 myeloma cells viability, CellTiter-Glo ATP luminescence, 48 h; series mostly up to 45.8 µM
In short: as §1

[6] = Primary fluorescence-based thiol-reactive (MSTI) qHTS assay for identification of artifact compounds. (AID 1845221); conditions: MSTI thiol-reactivity probe, 1 h; series mostly up to 53.8 µM;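 also: thiol-reactive compounds lower the probe fluorescence signal; nearly all actives have a fitted effect of over 65% in size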
In short: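 Thiol-reactive compounds detected by quenching of 4 uM MSTI fluorescence (525/598 nm) after 1 h room-temperature dark incubation in PBS pH 7.4, 2% DMSO. qHTS titration; percent inhibition Hill-fitted against Acetyl-MSTI/MSTI controls.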

[7] = system: Nanoluciferase (engineered Oplophorus gracilirostris luciferase); assay: Primary Nanoluciferase (NLuc) qHTS assay for identification of artifact compounds. (AID 1845222); conditions: NLuc-conditioned medium, Nano-Glo luminescence, 5 min; series mostly up to 54.1 µM
In short: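 Diluted conditioned medium from NLuc-expressing S16 cells treated with compounds for 15 min at room temperature, then Nano-Glo substrate added; luminescence read after 5 min. Percent inhibition versus no-enzyme and DMSO controls fitted to 4-parameter Hill equation.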

[8] = Primary redox qHTS assay for identification of artifact compounds. (AID 1845223); conditions: Amplex Red/HRP redox cycling with DTT, fluorescence; series mostly up to 53.8 µM
In short: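 Redox-cycling detection via DTT (250 uM final) oxidation coupled to Amplex Red (25 uM)/HRP (250 mU/mL) in HBSS. 15 min preincubation plus 30 min after DTT, room temperature. Ex/Em 525/598 nm; 4-parameter Hill fit against DMSO and 10 uM DA3003.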

[9] = Quantitative High-Throughput drug screen in 47 multiple myeloma cell lines against the NCATS MIPE library collection: FR4_PLB cell viability assay (AID 1918924; also: nearly all actives have a fitted effect of over 35% in size); conditions: FR4_PLB myeloma cells viability, CellTiter-Glo ATP, 48 h; series mostly up to 45.8 µM
In short: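 Steps: seed 500 cells per well; pin-transfer MIPE 4.0 library; incubate 48 h at 37C, 5% CO2, humidified; add CellTiter-Glo, 5 min room temperature; read luminescence.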

With `COc1cc2nc(N3CCN(C(=O)C4CCCO4)CC3)nc(N)c2cc1OC` (stereo unspecified) as the molecule, how does the Potency [1] read?
The Potency was “inactive”.

And the Potency [2]?
Its Potency is “inactive”.

What about the Potency [3] of the same molecule?
Its Potency is “inactive”.

And the Potency [4]?
Its Potency is “inactive”.

What does the source list for `Cc1ccc(S(=O)(=O)NC(=O)NN2CC3CCCC3C2)cc1` (stereo unspecified)?
Potency [1]: inactive; Potency [2]: inactive; Potency [3]: 18.7 µM (active); Potency [5]: 23.5 µM (active)

Which results are given for `COCCCOc1ccnc(CS(=O)c2nc3ccccc3[nH]2)c1C` (stereo unspecified)?
Potency [1]: inactive and 14.3 µM (active); Potency [6]: inactive; outcome [7]: inactive; outcome [8]: inactive; Potency [9]: inactive; Potency [3]: inactive; Potency [5]: inactive

Which Potency [1] does the source give for `CC(C)Oc1ccc2c(=O)c(-c3ccccc3)coc2c1` here?
Its Potency is “inactive”.

What about the Potency [2] of the same molecule?
Its Potency is “inactive”.

And the Potency [3]?
Its Potency is “inactive”.

What about the Potency [4] of the same molecule?
Its Potency is “inactive”.

What about the Potency [5] of the same molecule?
The Potency was “inactive”.

For `Cc1cc2cc3c(C)cc(=O)oc3c(C)c2o1`, which Potency [1] is on record?
The Potency was “inactive”.

What about the Potency [2] of the same molecule?
Its Potency is “inactive”.

What about the Potency [3] of the same molecule?
Its Potency is 20.9 µM (active).

With `CCCCCCCCOc1ccccc1C(=O)Nc1ccc(C(=O)OCC[N+](C)(CC)CC)cc1` as the molecule, how does the Potency [3] read?
The Potency was 18.7 µM (active).

And the Potency [5]?
Its Potency is “inactive”.

Which Potency [1] does the source give for `COCCCN1CCC(NC(=O)c2cc(Cl)c(N)c3c2OCC3)CC1` here?
Its Potency is “inactive”.

And the Potency [2]?
The Potency was “inactive”.

What about the Potency [3] of the same molecule?
Its Potency is 18.7 µM (active).

What about the Potency [5] of the same molecule?
Its Potency is 14.8 µM (active).

For `N=C(N=C(N)N)N1CCOCC1`, which Potency [9] is on record?
The Potency was “inactive”.

And the Potency [3]?
Its Potency is “inactive”.

And the Potency [4]?
The Potency was “inactive”.

What about the Potency [5] of the same molecule?
Its Potency is “inactive”.

What does the source list for `COc1c2occc2cc2ccc(=O)oc12`?
Potency [1]: inactive; Potency [2]: inactive; Potency [3]: inactive; Potency [4]: inactive; Potency [5]: inactive

Which Potency [1] does the source give for `CCN(CC)CCOc1ccc(Cc2ccccc2)cc1` here?
The Potency was “inactive”.

And the Potency [2]?
Its Potency is “inactive”.

And the Potency [3]?
Its Potency is “inactive”.

And the Potency [5]?
Its Potency is 20.9 µM (active).

What does the source list for `COC1=C(OC)C(=O)C(CCCCCCCCCCO)=C(C)C1=O`?
Potency [1]: inactive and 7.28 µM (active); Potency [2]: inactive; Potency [3]: 18.7 µM (active); Potency [4]: inactive; Potency [5]: 10.5 µM (active)

Which results are given for `CCc1nc(N)nc(N)c1-c1ccc(Cl)cc1`?
Potency [1]: inactive; Potency [2]: inactive; Potency [3]: inactive; Potency [4]: inactive; Potency [5]: 1.48 µM (active)

Which Potency [1] does the source give for `Cc1c(C(=O)NN2CCCCC2)nn(-c2ccc(Cl)cc2Cl)c1-c1ccc(Cl)cc1` here?
The Potency was “inactive”.

And the Potency [2]?
The Potency was “inactive”.

What about the Potency [5] of the same molecule?
The Potency was 16.6 µM (active).

What does the source list for `Cn1c(NCCN(CCO)CCCc2ccc([N+](=O)[O-])cc2)cc(=O)n(C)c1=O`?
Potency [1]: inactive; Potency [2]: inactive; Potency [5]: 18.7 µM (active)

For `CC1=C(C(=O)O)N2C(=O)[C@@H](NC(=O)[C@H](N)C3=CCC=CC3)[C@H]2SC1`, which Potency [3] is on record?
Its Potency is “inactive”.

Which Potency [1] does the source give for `Cc1cccc(C)c1OCC(=O)N[C@@H](Cc1ccccc1)[C@@H](O)C[C@H](Cc1ccccc1)NC(=O)[C@H](C(C)C)N1CCCNC1=O` here?
Its Potency is “inactive”.

And the Potency [2]?
Its Potency is “inactive”.

And the Potency [5]?
Its Potency is 8.33 µM (active).

For `COC(=O)C1=C(C)NC(C)=C(C(=O)OCCCN2CCC(c3ccccc3)(c3ccccc3)CC2)C1c1cccc([N+](=O)[O-])c1` (stereo unspecified), which Potency [1] is on record?
The Potency was “inactive”.

And the Potency [9]?
The Potency was “inactive”.

And the Potency [4]?
The Potency was “inactive”.

And the Potency [5]?
The Potency was “inactive”.
